# Laboratory results from PMC7862700, “An all-to-all approach to the identification of sequence-specific readers for epigenetic DNA modifications on cytosine”.
# What was measured:
# Experiment in all cases: DAPPL (digital affinity profiling via proximity ligation, sequencing); 10 mM Tris-HCl pH 7.5, 50 mM NaCl, 1 mM DTT, 4% glycerol, room temperature, 30 min; GST-TFs on glutathione beads, 16-mer random dsDNA library, 0.1% formaldehyde crosslink after washing; high values mean tight binding
# FEV = target: T1, FEV (Homo sapiens, UniProt Q99581 1-238); settings: protein: recombinant; tags: N-terminal GST; dsDNA, one strand shown
# T1 sequence: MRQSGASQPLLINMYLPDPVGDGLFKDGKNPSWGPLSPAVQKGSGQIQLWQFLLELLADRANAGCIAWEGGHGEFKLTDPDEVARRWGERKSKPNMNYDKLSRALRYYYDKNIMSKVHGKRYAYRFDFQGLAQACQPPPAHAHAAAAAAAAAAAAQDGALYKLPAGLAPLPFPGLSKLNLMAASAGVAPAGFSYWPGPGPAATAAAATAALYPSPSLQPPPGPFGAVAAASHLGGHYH
# In short: (§1)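 Human transcription factors were made in yeast as GST fusions, captured on glutathione beads and barcoded with DNA. With a tag-only sample included, the pool was incubated with 200 nmole of a random double-stranded 16-mer DNA library in Tris/NaCl/DTT/glycerol buffer at room temperature for 30 min, then crosslinked with 0.1% formaldehyde after washing, ligated by proximity, amplified and sequenced. For binding signal, each hexamer's read frequency for a factor is divided by its frequency for the tag-only sample.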
# ETV5 = ETV5 (Homo sapiens, UniProt P41161 1-510); settings: protein: recombinant; tags: N-terminal GST; dsDNA, one strand shown
# In short: as §1
# HSF1 = HSF1 (Homo sapiens, UniProt Q00613 1-529); settings: protein: recombinant; tags: N-terminal GST; chain copies: 3; dsDNA, one strand shown
# In short: as §1
# SPIC = target: T2, SPIC (Homo sapiens, UniProt Q8N5J4 1-248); settings: protein: recombinant; tags: N-terminal GST; dsDNA, one strand shown
# T2 sequence: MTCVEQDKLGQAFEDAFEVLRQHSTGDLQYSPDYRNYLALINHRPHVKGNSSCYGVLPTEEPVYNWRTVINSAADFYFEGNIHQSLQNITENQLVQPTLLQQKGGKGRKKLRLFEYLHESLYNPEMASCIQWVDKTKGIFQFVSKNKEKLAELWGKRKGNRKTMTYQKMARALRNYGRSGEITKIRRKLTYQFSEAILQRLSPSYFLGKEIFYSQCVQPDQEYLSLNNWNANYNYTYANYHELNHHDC
# In short: as §1
# ELF4 = ELF4 (Homo sapiens, UniProt Q99607 1-663); settings: protein: recombinant; tags: N-terminal GST; dsDNA, one strand shown
# In short: as §1
# ELK4 = target: T3, ELK4 (Homo sapiens, UniProt P28324-2 1-405); settings: protein: recombinant; tags: N-terminal GST; dsDNA, one strand shown
# T3 sequence: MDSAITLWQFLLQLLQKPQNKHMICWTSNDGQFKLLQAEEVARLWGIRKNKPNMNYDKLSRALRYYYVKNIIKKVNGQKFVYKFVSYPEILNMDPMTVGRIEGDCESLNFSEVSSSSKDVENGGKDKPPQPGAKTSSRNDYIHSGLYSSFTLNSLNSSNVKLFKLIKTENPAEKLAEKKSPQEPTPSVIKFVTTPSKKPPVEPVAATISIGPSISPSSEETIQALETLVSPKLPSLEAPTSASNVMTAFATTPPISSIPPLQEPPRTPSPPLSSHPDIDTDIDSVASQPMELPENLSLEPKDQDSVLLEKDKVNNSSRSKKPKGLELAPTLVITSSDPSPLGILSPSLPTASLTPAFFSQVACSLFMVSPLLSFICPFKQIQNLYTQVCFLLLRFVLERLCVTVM
# In short: as §1
# ETV2 = target: T4, ETV2 (Homo sapiens, UniProt O00321 1-342); settings: protein: recombinant; tags: N-terminal GST; dsDNA, one strand shown
# T4 sequence: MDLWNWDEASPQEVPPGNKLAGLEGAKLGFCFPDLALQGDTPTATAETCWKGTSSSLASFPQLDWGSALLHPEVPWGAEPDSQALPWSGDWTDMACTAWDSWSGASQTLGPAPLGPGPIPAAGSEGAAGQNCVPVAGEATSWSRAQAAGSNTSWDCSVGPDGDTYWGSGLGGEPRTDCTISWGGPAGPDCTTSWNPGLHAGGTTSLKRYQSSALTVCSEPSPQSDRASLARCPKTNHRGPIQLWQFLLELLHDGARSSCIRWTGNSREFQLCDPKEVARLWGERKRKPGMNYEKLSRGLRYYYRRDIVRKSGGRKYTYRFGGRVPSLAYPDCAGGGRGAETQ
# In short: as §1
# ELF3 = target: T5, ELF3 (Homo sapiens, UniProt P78545 1-371); settings: protein: recombinant; tags: N-terminal GST; dsDNA, one strand shown
# T5 sequence: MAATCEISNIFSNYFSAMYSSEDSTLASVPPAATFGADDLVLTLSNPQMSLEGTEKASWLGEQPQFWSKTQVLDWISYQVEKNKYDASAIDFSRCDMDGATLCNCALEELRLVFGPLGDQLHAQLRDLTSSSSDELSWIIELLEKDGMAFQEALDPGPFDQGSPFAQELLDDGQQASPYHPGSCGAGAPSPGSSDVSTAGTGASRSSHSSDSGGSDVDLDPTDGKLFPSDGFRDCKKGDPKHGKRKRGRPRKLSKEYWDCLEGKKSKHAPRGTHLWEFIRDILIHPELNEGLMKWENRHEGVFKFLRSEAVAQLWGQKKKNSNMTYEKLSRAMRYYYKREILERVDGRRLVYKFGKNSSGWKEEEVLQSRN
# In short: as §1
# CRX = CRX (Homo sapiens, UniProt O43186 1-299); settings: protein: recombinant; tags: N-terminal GST; dsDNA, one strand shown
# In short: as §1
# ETV1 = ETV1 (Homo sapiens, UniProt P50549 1-477); settings: protein: recombinant; tags: N-terminal GST; dsDNA, one strand shown
# In short: as §1
# ERF = target: T6, ERF (Homo sapiens, UniProt P50548 1-548); settings: protein: recombinant; tags: N-terminal GST; dsDNA, one strand shown
# T6 sequence: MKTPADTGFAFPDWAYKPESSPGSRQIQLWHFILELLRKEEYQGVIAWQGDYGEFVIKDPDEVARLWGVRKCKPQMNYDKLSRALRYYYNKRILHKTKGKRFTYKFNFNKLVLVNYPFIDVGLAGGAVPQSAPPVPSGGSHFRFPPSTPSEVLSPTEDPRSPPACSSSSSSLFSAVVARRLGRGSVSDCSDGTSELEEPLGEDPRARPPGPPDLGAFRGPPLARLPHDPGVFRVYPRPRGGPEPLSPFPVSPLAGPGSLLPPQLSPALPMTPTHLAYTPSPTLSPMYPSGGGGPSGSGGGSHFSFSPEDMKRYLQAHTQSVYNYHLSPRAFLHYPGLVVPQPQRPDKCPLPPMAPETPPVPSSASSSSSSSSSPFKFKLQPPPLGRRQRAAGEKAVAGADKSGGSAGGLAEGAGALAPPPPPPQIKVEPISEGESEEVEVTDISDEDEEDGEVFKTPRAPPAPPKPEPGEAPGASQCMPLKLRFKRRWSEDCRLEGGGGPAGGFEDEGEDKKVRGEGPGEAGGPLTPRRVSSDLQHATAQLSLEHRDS
# In short: as §1
# ETV3L = target: T7, ETV3L (Homo sapiens, UniProt Q6ZN32 1-361); settings: protein: recombinant; tags: N-terminal GST; dsDNA, one strand shown
# T7 sequence: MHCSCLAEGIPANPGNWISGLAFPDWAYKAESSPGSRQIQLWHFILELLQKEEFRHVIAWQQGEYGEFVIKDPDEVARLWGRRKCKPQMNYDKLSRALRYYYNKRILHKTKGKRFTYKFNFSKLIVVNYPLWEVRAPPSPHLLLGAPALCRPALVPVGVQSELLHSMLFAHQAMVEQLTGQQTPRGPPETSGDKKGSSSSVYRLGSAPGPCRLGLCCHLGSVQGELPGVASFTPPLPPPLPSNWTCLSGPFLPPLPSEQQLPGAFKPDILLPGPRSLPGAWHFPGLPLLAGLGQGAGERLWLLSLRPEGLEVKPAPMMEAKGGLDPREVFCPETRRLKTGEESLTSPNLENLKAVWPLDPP
# In short: as §1
# ETS2 = target: T8, ETS2 (Homo sapiens, UniProt P15036 1-469); settings: protein: recombinant; tags: N-terminal GST; dsDNA, one strand shown
# T8 sequence: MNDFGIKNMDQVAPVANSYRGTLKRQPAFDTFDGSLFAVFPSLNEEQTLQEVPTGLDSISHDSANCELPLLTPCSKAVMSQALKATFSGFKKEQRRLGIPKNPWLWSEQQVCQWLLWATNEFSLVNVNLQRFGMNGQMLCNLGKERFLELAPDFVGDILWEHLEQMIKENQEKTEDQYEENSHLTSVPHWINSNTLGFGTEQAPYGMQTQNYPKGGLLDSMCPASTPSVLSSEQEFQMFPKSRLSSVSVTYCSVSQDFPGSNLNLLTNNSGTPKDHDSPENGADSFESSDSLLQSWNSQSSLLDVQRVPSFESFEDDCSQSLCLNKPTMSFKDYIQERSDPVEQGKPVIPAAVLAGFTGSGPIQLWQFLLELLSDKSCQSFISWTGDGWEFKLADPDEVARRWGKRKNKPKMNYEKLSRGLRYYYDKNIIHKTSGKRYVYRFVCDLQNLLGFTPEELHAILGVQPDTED
# In short: as §1
# SPDEF = target: T9, SPDEF (Homo sapiens, UniProt O95238 1-335); settings: protein: recombinant; tags: N-terminal GST; dsDNA, one strand shown
# T9 sequence: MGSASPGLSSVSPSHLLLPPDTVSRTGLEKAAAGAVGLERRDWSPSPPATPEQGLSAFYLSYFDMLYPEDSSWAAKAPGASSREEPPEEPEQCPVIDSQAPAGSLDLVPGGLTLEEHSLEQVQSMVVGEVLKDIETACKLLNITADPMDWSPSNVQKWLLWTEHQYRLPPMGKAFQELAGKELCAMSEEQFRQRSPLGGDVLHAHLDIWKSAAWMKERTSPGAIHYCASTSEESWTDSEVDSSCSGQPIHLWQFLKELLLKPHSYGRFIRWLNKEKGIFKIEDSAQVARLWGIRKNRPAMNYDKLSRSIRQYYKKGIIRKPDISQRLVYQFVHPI
# In short: as §1
# ETV7 = target: T10, ETV7 (Homo sapiens, UniProt Q9Y603 1-341); settings: protein: recombinant; tags: N-terminal GST; dsDNA, one strand shown
# T10 sequence: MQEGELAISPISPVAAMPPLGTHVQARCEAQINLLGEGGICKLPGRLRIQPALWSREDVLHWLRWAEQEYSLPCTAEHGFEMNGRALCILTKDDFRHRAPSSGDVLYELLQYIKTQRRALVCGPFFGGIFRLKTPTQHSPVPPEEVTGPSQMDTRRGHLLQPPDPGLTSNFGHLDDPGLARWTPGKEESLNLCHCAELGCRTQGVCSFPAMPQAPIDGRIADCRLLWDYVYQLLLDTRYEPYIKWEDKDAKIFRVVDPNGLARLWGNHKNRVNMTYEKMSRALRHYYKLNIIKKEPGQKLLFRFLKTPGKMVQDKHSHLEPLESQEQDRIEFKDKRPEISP
# In short: as §1
# ELF5 = target: T11, ELF5 (Homo sapiens, UniProt Q9UKW6-2 1-255); settings: protein: recombinant; tags: N-terminal GST; dsDNA, one strand shown
# T11 sequence: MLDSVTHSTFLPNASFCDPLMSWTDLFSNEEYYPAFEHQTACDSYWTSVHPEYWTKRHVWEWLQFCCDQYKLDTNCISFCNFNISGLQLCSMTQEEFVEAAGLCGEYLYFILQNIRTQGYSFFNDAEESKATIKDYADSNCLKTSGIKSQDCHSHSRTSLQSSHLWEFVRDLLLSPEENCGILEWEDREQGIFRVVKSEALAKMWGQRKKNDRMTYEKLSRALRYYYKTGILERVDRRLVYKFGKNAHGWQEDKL
# In short: as §1
# ETV3 = target: T12, ETV3 (Homo sapiens, UniProt P41162-2 1-143); settings: protein: recombinant; tags: N-terminal GST; dsDNA, one strand shown
# T12 sequence: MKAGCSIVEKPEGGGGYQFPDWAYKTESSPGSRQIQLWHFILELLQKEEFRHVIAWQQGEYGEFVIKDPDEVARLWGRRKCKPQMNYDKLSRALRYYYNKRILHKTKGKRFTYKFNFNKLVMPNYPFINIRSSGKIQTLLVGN
# In short: as §1
# ETV6 = ETV6 (Homo sapiens, UniProt P41212 1-452); settings: protein: recombinant; tags: N-terminal GST; dsDNA, one strand shown
# In short: as §1
# Chain of ELF4 (Q99607 whole entry): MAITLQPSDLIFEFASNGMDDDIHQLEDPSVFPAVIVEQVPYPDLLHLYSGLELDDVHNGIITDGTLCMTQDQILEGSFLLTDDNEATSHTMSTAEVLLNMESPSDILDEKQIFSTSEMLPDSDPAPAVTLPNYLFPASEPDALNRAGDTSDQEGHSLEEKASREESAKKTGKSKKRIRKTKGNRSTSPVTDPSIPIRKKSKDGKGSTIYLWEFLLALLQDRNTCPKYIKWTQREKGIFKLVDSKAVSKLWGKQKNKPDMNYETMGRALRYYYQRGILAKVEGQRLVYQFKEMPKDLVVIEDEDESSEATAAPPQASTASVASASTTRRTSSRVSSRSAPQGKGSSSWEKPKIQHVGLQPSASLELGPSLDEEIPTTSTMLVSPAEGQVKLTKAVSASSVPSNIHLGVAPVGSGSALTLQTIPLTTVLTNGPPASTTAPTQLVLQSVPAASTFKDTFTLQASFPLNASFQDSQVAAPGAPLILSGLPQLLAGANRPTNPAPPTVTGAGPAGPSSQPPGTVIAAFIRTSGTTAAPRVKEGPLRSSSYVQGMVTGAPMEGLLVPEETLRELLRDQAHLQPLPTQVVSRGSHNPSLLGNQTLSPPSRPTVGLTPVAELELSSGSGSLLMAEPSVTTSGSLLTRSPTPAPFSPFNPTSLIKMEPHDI
# Chain of ETV6 (P41212 whole entry): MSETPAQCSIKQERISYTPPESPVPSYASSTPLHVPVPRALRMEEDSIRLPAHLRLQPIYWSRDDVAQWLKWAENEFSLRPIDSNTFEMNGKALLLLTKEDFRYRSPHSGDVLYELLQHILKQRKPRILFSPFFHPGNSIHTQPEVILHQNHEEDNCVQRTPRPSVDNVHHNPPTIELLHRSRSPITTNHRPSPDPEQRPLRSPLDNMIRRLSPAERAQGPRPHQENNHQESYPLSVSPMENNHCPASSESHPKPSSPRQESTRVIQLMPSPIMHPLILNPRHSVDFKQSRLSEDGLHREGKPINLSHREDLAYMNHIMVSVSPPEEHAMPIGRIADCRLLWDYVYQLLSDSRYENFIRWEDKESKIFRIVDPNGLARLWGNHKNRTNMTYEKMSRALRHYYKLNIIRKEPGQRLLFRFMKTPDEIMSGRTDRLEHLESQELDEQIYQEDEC
# Chain of HSF1 (Q00613 whole entry): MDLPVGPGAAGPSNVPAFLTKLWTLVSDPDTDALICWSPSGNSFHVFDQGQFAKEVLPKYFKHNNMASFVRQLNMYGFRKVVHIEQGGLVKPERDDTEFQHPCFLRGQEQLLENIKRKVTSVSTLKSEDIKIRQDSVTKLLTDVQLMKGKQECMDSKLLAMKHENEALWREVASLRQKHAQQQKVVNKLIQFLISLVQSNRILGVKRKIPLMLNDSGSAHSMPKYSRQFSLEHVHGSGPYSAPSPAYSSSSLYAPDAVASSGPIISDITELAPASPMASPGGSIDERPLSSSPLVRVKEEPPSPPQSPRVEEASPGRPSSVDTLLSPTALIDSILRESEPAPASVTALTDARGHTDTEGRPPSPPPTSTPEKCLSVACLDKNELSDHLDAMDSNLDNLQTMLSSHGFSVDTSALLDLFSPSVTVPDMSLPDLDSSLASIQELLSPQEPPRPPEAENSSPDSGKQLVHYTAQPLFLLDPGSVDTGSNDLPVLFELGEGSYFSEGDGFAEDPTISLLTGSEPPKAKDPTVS
# Chain of ETV5 (P41161 whole entry): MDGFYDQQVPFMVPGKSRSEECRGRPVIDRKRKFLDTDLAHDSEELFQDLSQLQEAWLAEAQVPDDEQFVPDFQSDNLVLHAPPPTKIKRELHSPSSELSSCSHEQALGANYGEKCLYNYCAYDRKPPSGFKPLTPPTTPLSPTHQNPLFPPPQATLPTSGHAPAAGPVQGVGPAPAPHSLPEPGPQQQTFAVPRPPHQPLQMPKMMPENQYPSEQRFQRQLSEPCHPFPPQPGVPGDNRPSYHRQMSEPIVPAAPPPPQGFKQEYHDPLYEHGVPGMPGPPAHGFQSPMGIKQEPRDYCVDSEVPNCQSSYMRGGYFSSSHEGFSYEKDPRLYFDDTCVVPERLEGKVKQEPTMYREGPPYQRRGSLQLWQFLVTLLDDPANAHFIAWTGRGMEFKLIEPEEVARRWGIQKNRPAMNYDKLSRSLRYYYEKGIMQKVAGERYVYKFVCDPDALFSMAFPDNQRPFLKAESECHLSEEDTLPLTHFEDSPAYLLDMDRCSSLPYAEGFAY
# Chain of CRX (O43186 whole entry): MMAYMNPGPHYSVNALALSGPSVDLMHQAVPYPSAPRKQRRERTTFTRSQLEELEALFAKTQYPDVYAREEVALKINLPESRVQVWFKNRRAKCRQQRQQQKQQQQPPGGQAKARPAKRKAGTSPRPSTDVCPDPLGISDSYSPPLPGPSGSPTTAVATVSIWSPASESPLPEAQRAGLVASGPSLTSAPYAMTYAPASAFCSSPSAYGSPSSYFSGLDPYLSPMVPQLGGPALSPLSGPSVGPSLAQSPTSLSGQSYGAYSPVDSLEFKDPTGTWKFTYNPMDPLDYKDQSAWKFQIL
# Chain of ETV1 (P50549 whole entry): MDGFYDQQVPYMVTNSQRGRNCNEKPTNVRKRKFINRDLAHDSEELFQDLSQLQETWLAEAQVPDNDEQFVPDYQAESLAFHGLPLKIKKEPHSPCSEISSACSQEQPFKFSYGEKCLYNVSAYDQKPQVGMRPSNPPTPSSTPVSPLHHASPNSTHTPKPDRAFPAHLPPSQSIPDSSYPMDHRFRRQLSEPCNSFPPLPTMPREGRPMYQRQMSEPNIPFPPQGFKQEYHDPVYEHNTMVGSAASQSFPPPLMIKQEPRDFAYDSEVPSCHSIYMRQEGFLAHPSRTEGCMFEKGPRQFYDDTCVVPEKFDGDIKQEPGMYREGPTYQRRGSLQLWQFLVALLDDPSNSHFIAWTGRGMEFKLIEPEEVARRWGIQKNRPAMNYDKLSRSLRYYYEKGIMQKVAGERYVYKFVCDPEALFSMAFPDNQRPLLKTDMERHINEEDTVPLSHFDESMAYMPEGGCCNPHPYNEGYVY
sequence,measurement,setting,value
GTCTCC,binding signal,FEV,"1.53 fold enrichment (6-mer frequency, TF over GST control)"
same,binding signal,ETV5,"1.46 fold enrichment (6-mer frequency, TF over GST control)"
same,binding signal,HSF1,"1.15 fold enrichment (6-mer frequency, TF over GST control)"
same,binding signal,SPIC,"1.32 fold enrichment (6-mer frequency, TF over GST control)"
same,binding signal,ELF4,"1.43 fold enrichment (6-mer frequency, TF over GST control)"
same,binding signal,ELK4,"1.46 fold enrichment (6-mer frequency, TF over GST control)"
same,binding signal,ETV2,"1.38 fold enrichment (6-mer frequency, TF over GST control)"
same,binding signal,ELF3,"1.46 fold enrichment (6-mer frequency, TF over GST control)"
same,binding signal,CRX,"1.04 fold enrichment (6-mer frequency, TF over GST control)"
same,binding signal,ETV1,"1.37 fold enrichment (6-mer frequency, TF over GST control)"
same,binding signal,ERF,"1.45 fold enrichment (6-mer frequency, TF over GST control)"
same,binding signal,ETV3L,"1.67 fold enrichment (6-mer frequency, TF over GST control)"
same,binding signal,ETS2,"1.52 fold enrichment (6-mer frequency, TF over GST control)"
same,binding signal,SPDEF,"1.47 fold enrichment (6-mer frequency, TF over GST control)"
same,binding signal,ETV7,"1.32 fold enrichment (6-mer frequency, TF over GST control)"
same,binding signal,ELF5,"1.4 fold enrichment (6-mer frequency, TF over GST control)"
same,binding signal,ETV3,"1.52 fold enrichment (6-mer frequency, TF over GST control)"
same,binding signal,ETV6,"1.51 fold enrichment (6-mer frequency, TF over GST control)"
